High-throughput results deposited in PubChem by several laboratories.
An excerpt weighted towards active compounds, which were near 2.9% of everything screened.
MEKK2 mut-MEK5: signal of MEK5 binding to mutant human MEKK2 PB1 domain. bead flow cytometry, Alexa488-MEK5 binding to MEKK2 mutant. percent response, % at 10 µM. 290,000 compounds, 0.35% hits. AID 1530; in the data active means percent response above about 24%, passing the limit was not always enough
dFosB act: activators of mouse delta FosB homodimer | AID 493131 | 340,000 compounds, 0.99% hits | activation, % at 25 µM | purified delta FosB, TAMRA-CDK5 oligo fluorescence polarization; percent of positive-control signal above neutral wells | P13346;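 active means mean activation above about 17%, with every replicate also reaching it, limit read from the data, passing the limit was not always enough; inconclusive means only one of the two conditions met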
MEKK3 PB1 HTS: modulators (inhibitors or enhancers) of MEK5 binding to human MEKK3 PB1 domain | 290,000 compounds, 1.4% hits | AID 1529 | Q99759 | bead-based flow cytometry, Alexa488-MEK5 binding to MEKK3; actives lie on both sides; 0 = blocked by unlabeled MEK5, 100 = vehicle | binding response (% of control), % at 10 µM;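 active means binding response more than 3 SD above or below the average of its plate-row segment, actives on both sides; inconclusive means wells at one plate position flagged as instrument error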;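 further: Alexa488 bead fluorescence after subtracting the streptavidin-only scavenger bead signal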
Target sequence (Q99759 whole entry, looked up, the tested form may be a part): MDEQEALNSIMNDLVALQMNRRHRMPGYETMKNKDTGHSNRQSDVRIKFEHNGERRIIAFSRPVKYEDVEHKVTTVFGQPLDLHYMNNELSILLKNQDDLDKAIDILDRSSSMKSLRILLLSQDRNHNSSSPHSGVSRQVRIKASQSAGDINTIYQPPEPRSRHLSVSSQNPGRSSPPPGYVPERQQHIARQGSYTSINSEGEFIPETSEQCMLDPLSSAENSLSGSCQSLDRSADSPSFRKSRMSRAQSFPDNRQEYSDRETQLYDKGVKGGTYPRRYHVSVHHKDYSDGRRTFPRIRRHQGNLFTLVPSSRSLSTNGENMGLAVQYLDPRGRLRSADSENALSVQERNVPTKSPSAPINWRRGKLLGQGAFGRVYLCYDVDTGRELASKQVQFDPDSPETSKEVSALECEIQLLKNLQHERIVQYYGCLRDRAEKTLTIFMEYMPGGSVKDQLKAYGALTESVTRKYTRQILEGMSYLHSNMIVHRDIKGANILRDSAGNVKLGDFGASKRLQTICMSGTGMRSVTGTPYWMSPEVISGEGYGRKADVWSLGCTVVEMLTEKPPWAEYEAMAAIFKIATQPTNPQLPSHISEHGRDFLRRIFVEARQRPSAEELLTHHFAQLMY
MEKK2 WT-MEK5: raises or lowers MEK5 binding to wildtype human MEKK2 PB1 domain; Q9Y2U5; bead flow cytometry, Alexa488-MEK5 binding to MEKK2 WT; actives lie on both sides; binding response (% of control), % at 10 µM; 290,000 compounds, 1.1% hits; in the data active means binding response below about 67% or above about 130%; inconclusive means no clear call, values can overlap the other calls; inactive means in between
FID counter: fluorescent intercalator displacement, NS3 helicase counter-screen; DNA fluorescent intercalator displacement, fluorescence; inhibition, % at 7.9 µM; 290,000 compounds, 0.17% hits; in the data active means inhibition above about 37%;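 further: higher means more ethidium bromide displaced from hairpin DNA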
MEKK2wt confirm: raises or lowers MEK5 binding to wildtype human MEKK2, retest; shares compounds with MEKK3 PB1 HTS; bead flow cytometry, Alexa488-MEK5 binding to MEKK2 WT; actives lie on both sides; binding response (% of control), % at 10 µM; 5,900 compounds, 2.4% hits; AID 1892; in the data active means binding response below about 16% or above about 210%; inactive means in between
MEKK2mut-MEK5: signal of MEK5 binding to mutant human MEKK2, retest; shares compounds with MEKK3 PB1 HTS; bead flow cytometry, Alexa488-MEK5 binding to MEKK2 mutant; percent response, % at 10 µM; 5,900 compounds, 2% hits; in the data active means percent response mostly above about 71%, no sharp cut-off; inactive means mostly below about 38%;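 further: higher means compound restores mutant binding toward wildtype level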
MEKK3 confirm: confirmation of inhibitors of MEK5 binding to human MEKK3; shares compounds with MEKK3 PB1 HTS; AID 1894; binding response (% of control), % at 10 µM; 5,900 compounds, 1.8% hits; bead flow cytometry, Alexa488-MEK5 binding to MEKK3; hits give low values;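 active means binding response below 72% of control, or above a set upper limit, though filed actives all read lower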
Of the large screens only hits and unclear results are named; the others gave an inactive call (follow-up assays come after a bar, where shown); [ ] = remark or other dose.

Cc1ccc(-c2nnc(-n3nc(C)cc3C)c3ccccc23)cc1	MEKK3 PB1 HTS 137 | MEKK2wt confirm inactive | MEKK2mut-MEK5 inactive | MEKK3 confirm inactive
Cc1ccc2[nH]c(=O)c(CN(Cc3cccs3)C(=S)NCc3ccco3)cc2c1	MEKK3 PB1 HTS 130.0 | MEKK2wt confirm inactive | MEKK2mut-MEK5 inactive | MEKK3 confirm inactive
Cc1cccnc1NC(=O)CN1C(=O)COc2ccc(Cl)cc21	none
COc1cc2nc(NCC3CCCO3)n3nc(-c4cccnc4)nc3c2cc1OC (stereo unspecified)	none (no result: MEKK2 mut-MEK5, MEKK3 PB1 HTS, MEKK2 WT-MEK5)
COc1cc(CNCCc2ccc(S(N)(=O)=O)cc2)ccc1OCc1ccc(Cl)cc1	MEKK2 mut-MEK5 71, MEKK2 WT-MEK5 232 | MEKK2wt confirm inactive | MEKK2mut-MEK5 inactive | MEKK3 confirm inactive
O=C(Nc1cccc(S(=O)(=O)N2CCOCC2)c1)[C@@H]1CCCN1S(=O)(=O)c1ccc(Cl)cc1	MEKK3 PB1 HTS 153.0 | MEKK2wt confirm inactive | MEKK2mut-MEK5 inactive | MEKK3 confirm inactive
CC(C)OC(=O)C(C)Nc1ccc(F)c(Cl)c1 (stereo unspecified)	none
NS(=O)(=O)c1ccc(Nc2ncccc2[N+](=O)[O-])cc1	MEKK3 PB1 HTS 1.0[inhibitor], MEKK2 WT-MEK5 0.0[inhibitor] | MEKK2wt confirm inactive | MEKK2mut-MEK5 inactive | MEKK3 confirm inactive
CCN(CC)N=Nc1ccc(S(=O)(=O)Nc2nc(C)cc(C)n2)cc1	none
COc1ccc(N(C(=O)c2cccnc2)S(=O)(=O)c2cccs2)cc1	none
COc1ccccc1NS(=O)(=O)c1cc(NC(=O)c2cnccn2)ccc1N1CCOCC1	MEKK3 PB1 HTS 58[inhibitor] | MEKK2wt confirm inactive | MEKK2mut-MEK5 inactive | MEKK3 confirm inactive
CCOC(=O)C1CCN(C(=O)C(C)Oc2ccc(C(=O)c3ccccc3)cc2)CC1 (stereo unspecified)	none (no result: MEKK2 mut-MEK5, MEKK3 PB1 HTS, MEKK2 WT-MEK5, FID counter)
N#C/C(=C\c1cn(-c2ccccc2)nc1-c1cccnc1)c1nnc2n1CCCCC2	none
CC1Cc2ccccc2N1C(=O)COC(=O)c1ccc(N(C)C)cc1 (stereo unspecified)	none (no result: MEKK2 mut-MEK5, MEKK3 PB1 HTS, MEKK2 WT-MEK5, FID counter)
CCN(CC)CC(=O)Nc1ccc(-c2nc3cc(NC(=O)CN(CC)CC)ccc3o2)cc1	none
O=C(CCl)Nc1cc(-c2ccccc2)nn1-c1ccccc1	none
Nc1nc(NCC2CCCO2)nc(Nc2ccc(F)cc2)c1[N+](=O)[O-] (stereo unspecified)	MEKK3 PB1 HTS 199 | MEKK2wt confirm inactive | MEKK2mut-MEK5 inactive | MEKK3 confirm inactive
CCC(C)(C)NC(=O)C(c1ccc(F)cc1)N(Cc1ccccc1)C(=O)c1cnccn1 (stereo unspecified)	none
COc1ccc(C(=O)N2CC3(CC(c4cccc([N+](=O)[O-])c4)=NO3)C[C@H]2C(=O)NCC(N)=O)cc1 (stereo partly specified)	none
CCOc1cc(CNCCc2ccc(S(N)(=O)=O)cc2)ccc1OCc1ccc(Cl)cc1	MEKK2 mut-MEK5 46, MEKK2 WT-MEK5 214, FID counter 37 | MEKK2wt confirm inactive | MEKK2mut-MEK5 inactive | MEKK3 confirm inactive
CCOc1ccc(S(=O)(=O)Oc2ccc3ccccc3c2)cc1	MEKK3 PB1 HTS 148.0 | MEKK2wt confirm inactive | MEKK2mut-MEK5 inactive | MEKK3 confirm inactive
CCS(=O)(=O)c1ccc2oc(SCC(=O)N3CCCCC3)nc2c1	MEKK3 PB1 HTS 48[inhibitor] | MEKK2wt confirm inactive | MEKK2mut-MEK5 inactive | MEKK3 confirm inactive
O=C(O)CCCn1cc(NC(=O)c2sc3ccccc3c2Cl)cn1	none
CCOC(=O)c1c(CN2CCN(Cc3ccccc3)CC2)n(C)c2cc(Br)c(OC)cc12	MEKK2 WT-MEK5 135 | MEKK2wt confirm inactive | MEKK2mut-MEK5 inactive | MEKK3 confirm inactive
CNC[C@@H](Cc1ccccc1)NC[C@@H](CC1CCCCC1)NCCCc1ccccc1	MEKK2 mut-MEK5 44, MEKK2 WT-MEK5 244, FID counter 38 | MEKK2wt confirm inactive | MEKK2mut-MEK5 inactive | MEKK3 confirm inactive
Cc1ccc(S(=O)(=O)N(C)C)cc1-n1c(SCC(=O)Nc2ccc(F)c(F)c2F)nc2ccccc2c1=O	MEKK3 PB1 HTS 148.0 | MEKK2wt confirm inactive | MEKK2mut-MEK5 inactive | MEKK3 confirm inactive
COc1cc(NC(=O)c2ccccc2)c(OC)cc1Cl	none
Cc1nn(-c2ccccc2)c(Cl)c1/C=N/NC(=O)c1[nH]ncc1Br	none
